# Reference: the supplement of paper PMC8728848
# The sample as a whole holds a higher share of the strongest signals than the screen did.
# B1: LSL-150 (Laetiporus sulphureus), Q7Z8V1 (protein)
# chain: MTDIYIPPEGLYFRLLGFASRQVIFARNSPSPDVGLSPVNDQATDQYFSLIYGTGEHAGLYAIKSKATGKVLFSRRPAEPYVGQIDGDGRYPDNWFKIEPGKTYLSKYFRLVQPSTGTALVSRTHLQPYFWNHPQTEVFDDQYFTFLFEDHHHHHH
# Key:
# Experiment in all cases: glycan array binding signal (z-score within array); higher = stronger binding
# Settings in all cases: glycan notation: IUPAC condensed, linker removed
# [1] = target: Fuc(a1-2)Gal(b1-3)GalNAc(a1-3)[Fuc(a1-2)]Gal(b1-4)Glc
# In short: (§1)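 Arrays were curated from the Consortium for Functional Glycomics database, 3228 in total, and kept only where the protein sequence was available. Binding is expressed as a within-array Z-score. This score was averaged across arrays of the same protein sequence at different concentrations or buffers and across linkers, and negative values can be read as non-binding.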
# [2] = target: Fuc(a1-2)Gal(b1-4)GlcNAc(b1-3)[Fuc(a1-3)[Gal(b1-4)]GlcNAc(b1-6)]Gal(b1-4)Glc
# In short: as §1
# [3] = target: Fuc(a1-2)Gal(b1-4)[Fuc(a1-3)]GlcNAc(b1-3)[Neu5Ac(a2-6)Gal(b1-4)GlcNAc(b1-6)]Gal(b1-4)Glc
# In short: as §1
# [4] = target: Fuc(a1-2)[Gal(a1-3)]Gal(b1-3)GlcNAc
# In short: as §1
# [5] = target: Fuc(a1-2)[Gal(a1-3)]Gal(b1-4)GlcNAc(b1-6)GalNAc
# In short: as §1
# [6] = target: Fuc(a1-2)[GalNAc(a1-3)]Gal(b1-3)GalNAc(b1-3)Gal(a1-4)Gal(b1-4)Glc
# In short: as §1
# [7] = target: Gal(a1-3)Gal(b1-4)GlcNAc(b1-2)Man
# In short: as §1
# [8] = target: Gal(b1-3)GlcNAc(b1-3)Gal(b1-4)GlcNAc
# In short: as §1
# [9] = target: Gal(b1-4)GlcNAc(b1-3)Gal(b1-3)GalNAc
# In short: as §1
# [10] = target: Gal(b1-4)GlcNAc(b1-3)Gal(b1-4)GlcNAc(b1-3)Gal(b1-4)GlcNAc(b1-2)Man(a1-3)[Gal(b1-4)GlcNAc(b1-3)Gal(b1-4)GlcNAc(b1-3)Gal(b1-4)GlcNAc(b1-2)Man(a1-6)]Man(b1-4)GlcNAc(b1-4)[Fuc(a1-6)]GlcNAc
# In short: as §1
# [11] = target: Gal(b1-4)GlcNAc(b1-3)Gal(b1-4)GlcNAc(b1-3)Gal(b1-4)GlcNAc(b1-2)[Gal(b1-4)GlcNAc(b1-3)Gal(b1-4)GlcNAc(b1-3)Gal(b1-4)GlcNAc(b1-6)]Man(a1-6)[Gal(b1-4)GlcNAc(b1-3)Gal(b1-4)GlcNAc(b1-3)Gal(b1-4)GlcNAc(b1-2)Man(a1-3)]Man(b1-4)GlcNAc(b1-4)[Fuc(a1-6)]GlcNAc
# In short: as §1
# [12] = target: Gal(b1-4)GlcNAc(b1-3)Gal(b1-4)GlcNAc(b1-3)Gal(b1-4)GlcNAc(b1-3)Gal(b1-4)GlcNAc(b1-2)Man(a1-3)[Gal(b1-4)GlcNAc(b1-3)Gal(b1-4)GlcNAc(b1-3)Gal(b1-4)GlcNAc(b1-3)Gal(b1-4)GlcNAc(b1-2)Man(a1-6)]Man(b1-4)GlcNAc(b1-4)GlcNAc
# In short: as §1
# [13] = target: Gal(b1-4)GlcNAc(b1-3)Gal(b1-4)GlcNAc(b1-3)Gal(b1-4)GlcNAc(b1-3)Gal(b1-4)GlcNAc(b1-2)Man(a1-3)[Gal(b1-4)GlcNAc(b1-3)Gal(b1-4)GlcNAc(b1-3)Gal(b1-4)GlcNAc(b1-3)Gal(b1-4)GlcNAc(b1-2)Man(a1-6)]Man(b1-4)GlcNAc(b1-4)[Fuc(a1-6)]GlcNAc
# In short: as §1
# [14] = target: Gal(b1-4)GlcNAc(b1-3)Gal(b1-4)GlcNAc(b1-3)Gal(b1-4)GlcNAc(b1-3)Gal(b1-4)GlcNAc(b1-2)[Gal(b1-4)GlcNAc(b1-3)Gal(b1-4)GlcNAc(b1-3)Gal(b1-4)GlcNAc(b1-3)Gal(b1-4)GlcNAc(b1-6)]Man(a1-6)[Gal(b1-4)GlcNAc(b1-3)Gal(b1-4)GlcNAc(b1-3)Gal(b1-4)GlcNAc(b1-3)Gal(b1-4)GlcNAc(b1-2)Man(a1-3)]Man(b1-4)GlcNAc(b1-4)[Fuc(a1-6)]GlcNAc
# In short: as §1
# [15] = target: Gal(b1-4)GlcNAc(b1-3)Gal(b1-4)GlcNAc(b1-3)Gal(b1-4)GlcNAc(b1-3)Gal(b1-4)GlcNAc(b1-3)Gal(b1-4)GlcNAc(b1-2)Man(a1-3)[Gal(b1-4)GlcNAc(b1-3)Gal(b1-4)GlcNAc(b1-3)Gal(b1-4)GlcNAc(b1-3)Gal(b1-4)GlcNAc(b1-3)Gal(b1-4)GlcNAc(b1-2)Man(a1-6)]Man(b1-4)GlcNAc(b1-4)GlcNAc
# In short: as §1
# [16] = target: Gal(b1-4)GlcNAc(b1-3)Gal(b1-4)GlcNAc(b1-3)Gal(b1-4)GlcNAc(b1-3)Gal(b1-4)GlcNAc(b1-3)Gal(b1-4)GlcNAc(b1-2)Man(a1-3)[Gal(b1-4)GlcNAc(b1-3)Gal(b1-4)GlcNAc(b1-3)Gal(b1-4)GlcNAc(b1-3)Gal(b1-4)GlcNAc(b1-3)Gal(b1-4)GlcNAc(b1-2)Man(a1-6)]Man(b1-4)GlcNAc(b1-4)[Fuc(a1-6)]GlcNAc
# In short: as §1
# [17] = target: Gal(b1-4)GlcNAc(b1-3)Gal(b1-4)GlcNAc(b1-3)Gal(b1-4)GlcNAc(b1-3)Gal(b1-4)GlcNAc(b1-3)Gal(b1-4)GlcNAc(b1-2)[Gal(b1-4)GlcNAc(b1-3)Gal(b1-4)GlcNAc(b1-3)Gal(b1-4)GlcNAc(b1-3)Gal(b1-4)GlcNAc(b1-3)Gal(b1-4)GlcNAc(b1-6)]Man(a1-6)[Gal(b1-4)GlcNAc(b1-3)Gal(b1-4)GlcNAc(b1-3)Gal(b1-4)GlcNAc(b1-3)Gal(b1-4)GlcNAc(b1-3)Gal(b1-4)GlcNAc(b1-2)Man(a1-3)]Man(b1-4)GlcNAc(b1-4)[Fuc(a1-6)]GlcNAc
# In short: as §1
# [18] = target: Gal(b1-4)GlcNAc(b1-3)Gal(b1-4)GlcNAc(b1-3)Gal(b1-4)GlcNAc(b1-3)Gal(b1-4)GlcNAc(b1-3)Gal(b1-4)GlcNAc(b1-3)Gal(b1-4)GlcNAc(b1-2)Man(a1-3)[Gal(b1-4)GlcNAc(b1-3)Gal(b1-4)GlcNAc(b1-3)Gal(b1-4)GlcNAc(b1-3)Gal(b1-4)GlcNAc(b1-3)Gal(b1-4)GlcNAc(b1-3)Gal(b1-4)GlcNAc(b1-2)Man(a1-6)]Man(b1-4)GlcNAc(b1-4)GlcNAc
# In short: as §1
# [19] = target: Gal(b1-4)GlcNAc(b1-3)Gal(b1-4)GlcNAc(b1-3)[Gal(b1-4)GlcNAc(b1-3)Gal(b1-4)GlcNAc(b1-6)]GalNAc
# In short: as §1
# [20] = target: Gal3S(b1-4)Glc
# In short: as §1
# [21] = target: GalNAc(b1-3)Gal
# In short: as §1
# [22] = target: GalNAc(b1-4)GlcNAc6S
# In short: as §1
# [23] = target: Glc(a1-6)Glc(a1-6)Glc(a1-6)Glc
# In short: as §1
# [24] = target: GlcNAc(b1-2)Man(a1-3)[GlcNAc(b1-2)Man(a1-6)]Man(b1-4)GlcNAc(b1-4)GlcNAc
# In short: as §1
# [25] = target: GlcNAc(b1-3)Gal
# In short: as §1
# [26] = target: GlcNAc(b1-3)Gal(b1-4)GlcNAc(b1-3)Gal(b1-4)GlcNAc(b1-2)Man(a1-3)[GlcNAc(b1-3)Gal(b1-4)GlcNAc(b1-3)Gal(b1-4)GlcNAc(b1-2)Man(a1-6)]Man(b1-4)GlcNAc(b1-4)GlcNAc
# In short: as §1
# [27] = target: GlcNAc(b1-3)Gal(b1-4)GlcNAc(b1-3)Gal(b1-4)GlcNAc(b1-3)Gal(b1-4)GlcNAc(b1-3)Gal(b1-4)GlcNAc(b1-2)Man(a1-3)[GlcNAc(b1-3)Gal(b1-4)GlcNAc(b1-3)Gal(b1-4)GlcNAc(b1-3)Gal(b1-4)GlcNAc(b1-3)Gal(b1-4)GlcNAc(b1-2)Man(a1-6)]Man(b1-4)GlcNAc(b1-4)GlcNAc
# In short: as §1
# [28] = target: GlcNAc(b1-3)Gal(b1-4)GlcNAc(b1-3)Gal(b1-4)GlcNAc(b1-3)Gal(b1-4)GlcNAc(b1-3)Gal(b1-4)GlcNAc(b1-2)[GlcNAc(b1-3)Gal(b1-4)GlcNAc(b1-3)Gal(b1-4)GlcNAc(b1-3)Gal(b1-4)GlcNAc(b1-3)Gal(b1-4)GlcNAc(b1-6)]Man(a1-6)[GlcNAc(b1-3)Gal(b1-4)GlcNAc(b1-3)Gal(b1-4)GlcNAc(b1-3)Gal(b1-4)GlcNAc(b1-3)Gal(b1-4)GlcNAc(b1-2)Man(a1-3)]Man(b1-4)GlcNAc(b1-4)[Fuc(a1-6)]GlcNAc
# In short: as §1
# [29] = target: Kdn(a2-3)Gal(b1-3)GalNAc
# In short: as §1
# [30] = target: Man(a1-3)[Man(a1-6)]Man
# In short: as §1
binder,measurement,setting,value
B1,glycan array binding signal (z-score),[1],-0.208
same,glycan array binding signal (z-score),[2],-0.2
same,glycan array binding signal (z-score),[3],-0.204
same,glycan array binding signal (z-score),[4],-0.206
same,glycan array binding signal (z-score),[5],-0.207
same,glycan array binding signal (z-score),[6],-0.209
same,glycan array binding signal (z-score),[7],-0.208
same,glycan array binding signal (z-score),[8],-0.124
same,glycan array binding signal (z-score),[9],-0.205
same,glycan array binding signal (z-score),[10],5.23
same,glycan array binding signal (z-score),[11],5.29
same,glycan array binding signal (z-score),[12],5.88
same,glycan array binding signal (z-score),[13],6.24
same,glycan array binding signal (z-score),[14],6.23
same,glycan array binding signal (z-score),[15],5.44
same,glycan array binding signal (z-score),[16],6.16
same,glycan array binding signal (z-score),[17],6.2
same,glycan array binding signal (z-score),[18],5.13
same,glycan array binding signal (z-score),[19],0.034
same,glycan array binding signal (z-score),[20],-0.196
same,glycan array binding signal (z-score),[21],-0.207
same,glycan array binding signal (z-score),[22],-0.203
same,glycan array binding signal (z-score),[23],-0.207
same,glycan array binding signal (z-score),[24],-0.205
same,glycan array binding signal (z-score),[25],-0.195
same,glycan array binding signal (z-score),[26],0.937
same,glycan array binding signal (z-score),[27],5.26
same,glycan array binding signal (z-score),[28],7.09
same,glycan array binding signal (z-score),[29],-0.201
same,glycan array binding signal (z-score),[30],-0.2
